Data reported in PubChem BioAssay (NCATS).
Records with an inconclusive call do not appear. Activity calls are given as the source filed them. The call rests on the fitted dose curve; in most records, active means well fitted curve in the direction sought with a large enough effect; inconclusive means small, poorly fitted or top-dose-only effect, or another doubt; inactive means no such curve, though single readings can be large; an effect the other way counts as inactive or inconclusive.

Tests used:
[1] = qHTS of pediatric cancer cell lines to identify multiple opportunities for drug repurposing: Primary screen for BT-12 cells (AID 1347101); further: nearly all actives have a fitted effect of over 25% in size
How it was run: (§1)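 Cells (500-1,000/well) rested 5 h, then received compounds for 48 h; metabolically active cells were measured by CellTiter-Glo luminescence. Final concentrations spanned up to 46 µM (MIPE, 11-point) or 0.59 nM-46 µM (NPC, 8-point) in primary screens, 11-point in follow-ups.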

[2] = qHTS of pediatric cancer cell lines to identify multiple opportunities for drug repurposing: Primary screen for Rh18 cells (AID 1347102); further: nearly all actives have a fitted effect of over 65% in size
How it was run: as §1

[3] = qHTS of pediatric cancer cell lines to identify multiple opportunities for drug repurposing: Primary screen for OHS-50 cells (AID 1347103); further: nearly all actives have a fitted effect of over 40% in size
How it was run: as §1

[4] = qHTS of pediatric cancer cell lines to identify multiple opportunities for drug repurposing: Primary screen for RD cells (AID 1347104); further: nearly all actives have a fitted effect of over 55% in size
How it was run: (§2)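 CRCs from 8- or 11-point titrations (lowest final 0.59 nM NPC, 0.78 nM MIPE). Cell viability: CellTiter-Glo after 48 h incubation, 15 min room-temperature development, luminescence imaging.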

[5] = qHTS of pediatric cancer cell lines to identify multiple opportunities for drug repurposing: Primary screen for MG 63 (6-TG R) cells (AID 1347105); further: nearly all actives have a fitted effect of over 50% in size
How it was run: as §2

[6] = qHTS of pediatric cancer cell lines to identify multiple opportunities for drug repurposing: Primary screen for control Hh wild type fibroblast cells (AID 1347106);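 further: series mostly up to about 46 µM; a drop in luminescence marks cytotoxicity and a rise apparent proliferation; nearly all actives have a fitted effect of over 55% in size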
How it was run: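 Cells (500-1,000/well) in growth media were settled 5 h at 37 degrees C, then given compounds for 48 h. Viability was read as CellTiter-Glo luminescence. Primary runs used MIPE at 11 points (0.78 nM-46 µM) and NPC at 8 points (0.59 nM-46 µM); follow-ups used 11 points.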

[7] = qHTS of pediatric cancer cell lines to identify multiple opportunities for drug repurposing: Primary screen for Rh30 cells (AID 1347107); further: series mostly up to about 46 µM; nearly all actives have a fitted effect of over 75% in size
How it was run: as §1

[8] = qHTS of pediatric cancer cell lines to identify multiple opportunities for drug repurposing: Primary screen for Rh41 cells (AID 1347108);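 further: series mostly up to about 46 µM; luminescence drop marks cytotoxic hits; nearly all actives have a fitted effect of over 70% in size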
How it was run: as §2

[9] = qHTS of pediatric cancer cell lines to identify multiple opportunities for drug repurposing: Confirmatory screen for NB1643 cells (AID 1347109); further: nearly all actives have a fitted effect of over 45% in size
How it was run: as §1

[10] = qHTS of pediatric cancer cell lines to identify multiple opportunities for drug repurposing: Confirmatory screen for A673 cells (AID 1347110);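 further: cells exposed to compound for 48 h before the viability read; nearly all actives have a fitted effect of over 65% in size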; further: potency means the concentration at half of the fitted maximal effect
How it was run: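 A673 cells at 500-1,000 cells/well were dosed 5 h after plating, in dilution series up to 46 uM final; primary runs used 8 or 11 points and confirmatory runs used 11 points. Viability was read by CellTiter-Glo luminescence after 48 h, against DMSO and 2.3 uM bortezomib controls.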

Measured: Potency

CO[C@@]1(NC(=O)C(C(=O)O)c2ccc(O)cc2)C(=O)N2C(C(=O)O)=C(CSc3nnnn3C)CO[C@@H]21 (some centres undefined)
inactive: [1] | [2] | [3] | [4] | [5] | [6] | [7] | [8]

Cc1c(Cn2ccnc2)c2ccccc2n1CCC(=O)O
inactive: [1] | [2] | [3] | [4] | [5] | [6] | [7] | [8]

CCN(CC)CC1CCCCN1CC(=O)N1c2ccccc2C(=O)Nc2cccnc21 (centres undefined)
inactive: [1] | [2] | [3] | [4] | [5] | [6] | [7] | [8]

CCN(CC)S(=O)(=O)c1ccc(C(=O)O)cc1
inactive: [1] | [2] | [3] | [4] | [5] | [6] | [7] | [8]

O=c1[nH]c2cc(C(F)(F)F)c(N3CCOCC3)cc2n(CP(=O)(O)O)c1=O
inactive: [1] | [2] | [3] | [4] | [5] | [6] | [7] | [8]

O=C(O)COC(=O)Cc1ccccc1Nc1c(Cl)cccc1Cl
inactive: [1] | [2] | [3] | [4] | [5] | [6] | [7] | [8]

O=C1c2ccccc2S(=O)(=O)N1CCCCN1CCN(c2ncccn2)CC1
inactive: [1] | [2] | [3] | [4] | [5] | [6] | [7] | [8]

CC1(c2ccccc2)OC(C(=O)O)=CC1=O (centres undefined)
inactive: [1] | [2] | [3] | [4] | [5] | [6] | [7] | [8]

O=C(CCBr)N1CCN(C(=O)CCBr)CC1
inactive: [1] | [2] | [3] | [4] | [5] | [6] | [7] | [8]

C[C@@H]1CCC[C@H](C)N1
inactive: [1] | [2] | [3] | [4] | [5] | [6] | [7] | [8]

NC(=O)CC[C@@H](N)C(=O)O
inactive: [1] | [2] | [3] | [4] | [6] | [7]

C[C@@H](c1ncncc1F)C(O)(Cn1cncn1)c1ccc(F)cc1F (some centres undefined)
inactive: [1] | [2] | [3] | [4] | [6] | [7]

CCCCCCCC(=O)OCC(COC(=O)CCCCCCC)OC(=O)CCCCCCC
inactive: [1] | [2] | [3] | [4] | [6] | [7]

OCC(O)CS (centres undefined)
inactive: [1] | [2] | [3] | [4] | [5] | [6] | [7] | [8]

CN1CC(=O)NC1=N
inactive: [1] | [2] | [3] | [4] | [5] | [6] | [7] | [8]

COc1ccccc1Oc1c(NS(=O)(=O)c2ccc(C(C)(C)C)cc2)nc(-c2ncccn2)nc1OCCO
inactive: [1] | [2] | [3] | [4] | [5] | [6] | [7] | [8]

CC(=O)[C@@]1(O)CC[C@H]2[C@@H]3C[C@H](C)C4=CC(=O)C=C[C@]4(C)[C@@]3(F)[C@@H](O)C[C@@]21C
inactive: [1] | [2] | [3] | [4] | [5] | [6] | [7] | [8] | [9] | [10]

O=C(O)c1ccccc1OP(=O)(O)O
inactive: [1] | [2] | [3] | [4] | [6] | [7]

O=C(O)Cc1cn(-c2ccccc2)nc1-c1ccc(Cl)cc1
inactive: [1] | [2] | [3] | [4] | [5] | [6] | [7] | [8]

Cc1c(N(C)C)c(=O)n(-c2ccccc2)n1C
inactive: [1] | [2] | [3] | [4] | [5] | [6] | [7] | [8]

O=C(c1ccccc1)C(O)c1ccccc1 (centres undefined)
inactive: [1] | [2] | [3] | [4] | [5] | [6] | [7] | [8]

COc1cc(C(=O)NCCCCCC(=O)O)cc(OC)c1OC
inactive: [1] | [2] | [3] | [4] | [5] | [6] | [7] | [8] | [9] | [10]

O=C(NCN1CCOCC1)c1cnccn1
inactive: [1] | [2] | [3] | [4] | [5] | [6] | [7] | [8]

CC(C)(C)NCC(O)COc1cccc2c1CCC(=O)N2 (centres undefined)
inactive: [1] | [2] | [3] | [4] | [5] | [6] | [7] | [8]

CCC(C)(CN(C)C)OC(=O)c1ccccc1 (centres undefined)
inactive: [1] | [2] | [3] | [4] | [6] | [7]

CC[C@]12CCCN3CCc4c(n(c5ccccc45)[C@@](O)(C(=O)OC)C1)[C@@H]32
inactive: [1] | [2] | [3] | [4] | [5] | [6] | [7] | [8]

NNc1nnc(NN)c2ccccc12
inactive: [1] | [2] | [3] | [4] | [5] | [6] | [7] | [8]

O=C(Cn1ccnc1[N+](=O)[O-])NCc1ccccc1
active: [10] 1170 nM
inactive: [1] | [2] | [3] | [4] | [5] | [6] | [7] | [8] | [9]

CCN[C@H]1CN(CCCOC)S(=O)(=O)c2sc(S(N)(=O)=O)cc21
inactive: [1] | [2] | [3] | [4] | [5] | [6] | [7] | [8]

COc1nccnc1NS(=O)(=O)c1ccc(N)cc1
inactive: [1] | [2] | [3] | [4] | [5] | [6] | [7] | [8]

OC[C@@H](O)[C@@H](O)[C@H](O)[C@H](O)CO
inactive: [1] | [2] | [3] | [4] | [5] | [6] | [7] | [8]

CC(=O)Oc1cccc(C)c1
inactive: [1] | [2] | [3] | [4] | [5] | [6] | [7] | [8]

CC(=O)N[C@@H](CC(C)C)C(=O)O
inactive: [1] | [2] | [3] | [4] | [6] | [7] | [8]

CC(=O)Nc1ccc(OCCOCCOc2ccc(NC(C)=O)cc2)cc1
inactive: [1] | [2] | [3] | [4] | [6] | [7] | [8]

CC[C@H](C)[C@H](N)C(=O)O
inactive: [1] | [2] | [3] | [4] | [6] | [7] | [8]

O=C(O)C(S)C(S)C(=O)O (centres undefined)
inactive: [1] | [2] | [4] | [5] | [6] | [7]

CCN(CC)C(=O)c1cccc(C)c1
inactive: [1] | [2] | [3] | [4] | [6] | [7] | [8]

CN1CCN(C(=O)C2CCCCC2)CC1
inactive: [1] | [2] | [4] | [5] | [6] | [7] | [8]

O=C(Cn1ccnc1[N+](=O)[O-])NCCO
inactive: [1] | [2] | [3] | [4] | [6] | [7] | [8]

O=C(O)c1ccc[n+]([O-])c1
inactive: [1] | [2] | [3] | [4] | [6] | [7] | [8]

CCCCCOC(=O)Nc1nc(=O)n([C@@H]2O[C@H](C)[C@@H](O)[C@H]2O)cc1F
inactive: [1] | [2] | [3] | [4] | [6] | [7] | [8]

COC(=O)c1ccccc1C(=O)c1ccc(OCCN2CCCCC2)cc1
inactive: [1] | [2] | [4] | [5] | [6] | [7]

CN1CCCN=C1COC(=O)C(O)(c1ccccc1)C1CCCCC1 (centres undefined)
inactive: [1] | [2] | [3] | [5] | [6] | [7]

Cc1ccc(S(=O)(=O)NC(=O)NC2CCCCCCC2)cc1
inactive: [1] | [2] | [4] | [5] | [6] | [7]

CC(=O)N[C@@H](Cc1ccc(O)cc1)C(=O)O
inactive: [1] | [2] | [3] | [4] | [6] | [7] | [8]

COc1ccc(C(=O)NCc2ccc(OCCN(C)C)cc2)cc1OC
inactive: [1] | [2] | [3] | [4] | [6] | [7] | [8]

CC1CC(OC(=O)c2ccccc2O)CC(C)(C)C1 (centres undefined)
inactive: [1] | [2] | [3] | [4] | [6] | [7] | [8]

O=C(/C=C/c1ccc(O)c(O)c1)O[C@@H]1C[C@@](OC(=O)/C=C/c2ccc(O)c(O)c2)(C(=O)O)C[C@@H](O)[C@@H]1O
inactive: [1] | [2] | [4] | [5] | [6] | [7]

CCCCCCCC(=O)OCC(O)CO (centres undefined)
inactive: [1] | [2] | [3] | [4] | [6] | [7] | [8]

Cn1cc(C(=O)[C@@H]2CCc3nc[nH]c3C2)c2ccccc21
inactive: [1] | [2] | [4] | [5] | [6] | [7] | [8]

Cc1ncc(CO)c(CN)c1O
inactive: [1] | [2] | [4] | [5] | [6] | [7]
